Dyrk1A ADPGlo – Dyrk1A (rat) kinase inhibition; Q63470; 310,000 compounds, 0.43% hits; inhibition, % at 12.5 µM; ADP-Glo luminescence, NFATc1 peptide; in the data active = inhibition above about 50%;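 also: plate controls were vehicle with enzyme for no effect and no enzyme for full effect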
esBAF inh – blocks esBAF chromatin remodeling in mouse ES cells. Bmi1-luciferase knock-in reporter, 24 h; 100% = twice the neutral-well signal. reporter increase, % at 12.5 µM. 350,000 compounds, 2% hits. AID 602393; in the data active = activation above about 40%;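 also: 0% = median of the plate's neutral control wells and 100% = double that signal; a rise in the Bmi1 reporter signal indicates esBAF inhibition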
Rtt109 HAT inh – C. albicans Rtt109 histone acetyltransferase inhibition. Q5AAJ8. purified Rtt109/Vps75, ThioGlo CoA-SH fluorescence, 4 h. inhibition, % at 34.9 µM. 330,000 compounds, 0.16% hits. AID 540336;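 active = inhibition of at least 50% in every replicate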
Target sequence (Q5AAJ8 whole entry, looked up): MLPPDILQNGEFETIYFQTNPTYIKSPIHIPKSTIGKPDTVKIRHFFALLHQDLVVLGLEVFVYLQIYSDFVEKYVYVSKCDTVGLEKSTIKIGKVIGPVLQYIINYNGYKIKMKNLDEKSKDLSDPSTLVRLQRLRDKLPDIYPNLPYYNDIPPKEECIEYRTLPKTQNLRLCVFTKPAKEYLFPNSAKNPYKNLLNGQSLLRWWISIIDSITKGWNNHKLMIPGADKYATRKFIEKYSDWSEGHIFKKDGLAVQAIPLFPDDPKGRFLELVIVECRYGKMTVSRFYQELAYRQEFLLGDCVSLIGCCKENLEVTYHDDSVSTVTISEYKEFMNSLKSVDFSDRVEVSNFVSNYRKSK
CDK5 p35 inh – blocks human CDK5/p35 kinase activity; Recombinant CDK5/p35, ADP-Glo luminescence, 60 min; AID 488839; inhibition, % at 10 µM; 330,000 compounds, 0.01% hits; Q00535+Q15078;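 active = highest replicate inhibition of at least 50% and at least 75% of replicates reaching 50%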;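 also: plate controls were DMSO neutral control for no effect and GW8510 at 10 µM for full effect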
SMARCA2 act – increases SMARCA2 function in MMTV reporter cells; 370,000 compounds, 1% hits; activation, % at 9.1 µM; MG213 cells, MMTV-luciferase reporter, dexamethasone, overnight; in the data active = activation above about 7.8%;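 also: 0% = vehicle wells and 100% = reference activator wells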
dFosB activator – mouse delta FosB homodimer activation | purified delta FosB, TAMRA-CDK5 oligo fluorescence polarization; percent of positive-control signal above neutral wells | activation, % at 25 µM | 340,000 compounds, 0.99% hits;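 active = mean activation above about 17%, with every replicate also reaching it, limit read from the data, passing the limit was not always enough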
Numbers without * were called inactive. Only some compounds are listed: those with a hit (about 3.2% of all), similar ones and a draw of the others.

Results for N#Cc1ccccc1NC(=O)CSc1nccn1CCc1ccccc1 ?
Dyrk1A ADPGlo: 4; esBAF inh: 56*; Rtt109 HAT inh: 8; CDK5 p35 inh: -1; SMARCA2 act: 1; dFosB activator: -6

What do the screens show for `O=C(C[C@H]1CC[C@@H]2[C@H](COC[C@H](O)CN2C(=O)Nc2ccc(Cl)c(Cl)c2)O1)NC1CCC1`?
esBAF inh: 6

Results for CC(=O)Nc1cc2c(cc1Br)-c1ccccc1C2 ?
esBAF inh: 56*; Rtt109 HAT inh: -13; CDK5 p35 inh: 0; SMARCA2 act: 5; dFosB activator: 3

Results for O=C(NCc1ccccc1Cl)c1cccc(NC2=NC3CS(=O)(=O)CC3S2)c1 (centres undefined) ?
Dyrk1A ADPGlo: 4; esBAF inh: -6; Rtt109 HAT inh: 3; CDK5 p35 inh: -1; SMARCA2 act: 0; dFosB activator: -5

Results for CC(C)(C)c1csc(NC(=O)Cc2ccc(S(=O)(=O)N3CCOCC3)s2)n1 ?
Dyrk1A ADPGlo: 2; esBAF inh: 43*; Rtt109 HAT inh: 19; CDK5 p35 inh: 0; SMARCA2 act: -3; dFosB activator: -8

How did C[C@H]1CN([C@@H](C)CO)C(=O)c2cc(NS(C)(=O)=O)ccc2O[C@@H]1CN(C)S(=O)(=O)c1cccs1 do in these assays?
esBAF inh: -3

What do the screens show for `COCCn1c(C)cc(/C=C2/SC(=O)N(C(C)C(=O)OC)C2=O)c1C` (centres undefined)?
Dyrk1A ADPGlo: -2; esBAF inh: 66*; Rtt109 HAT inh: 4; CDK5 p35 inh: -3; SMARCA2 act: 5; dFosB activator: 0

What do the screens show for `CC(C)C(=O)N1CCC1(C)C(=O)Nc1cc(-c2ccccc2)nn1C` (centres undefined)?
esBAF inh: 50*; SMARCA2 act: 4

Results for COc1cc(C(=O)Nc2ccc(C(C)=O)cc2)c(Br)c(OC)c1OC ?
Dyrk1A ADPGlo: 1; esBAF inh: 48*; Rtt109 HAT inh: -5; CDK5 p35 inh: -1; SMARCA2 act: 2; dFosB activator: 0

How did O=C(Cc1csc(NC(=O)Nc2ccc(Cl)cc2)n1)NCc1ccccn1 do in these assays?
Dyrk1A ADPGlo: 19; esBAF inh: 45*; Rtt109 HAT inh: 5; CDK5 p35 inh: 1; SMARCA2 act: 0; dFosB activator: -12

What do the screens show for `Cc1cc(N2C(=O)C=CC2=O)c([N+](=O)[O-])cc1C`?
Dyrk1A ADPGlo: 3; esBAF inh: -5; Rtt109 HAT inh: 116*; CDK5 p35 inh: 6; dFosB activator: -9

What do the screens show for `CN(C)c1ccc(C(=O)/C=C/c2cccnc2)cc1`?
Dyrk1A ADPGlo: -4; esBAF inh: 63*; Rtt109 HAT inh: -2; CDK5 p35 inh: 1; SMARCA2 act: 2; dFosB activator: 2

How did Cn1cccc1C(=O)NCCc1ccc(Cl)cc1 do in these assays?
Dyrk1A ADPGlo: 2; esBAF inh: 57*; Rtt109 HAT inh: 1; CDK5 p35 inh: 1; SMARCA2 act: 4; dFosB activator: -7

How did COC(=O)c1c(C)[nH]c(C(=O)CSc2nnnn2-c2ccccc2)c1C do in these assays?
Dyrk1A ADPGlo: 13; esBAF inh: 48*; Rtt109 HAT inh: 1; CDK5 p35 inh: -1; SMARCA2 act: 1; dFosB activator: -7

Results for CC(C)C#Cc1cnc2c(c1)C(=O)N([C@@H](C)CO)C[C@@H](C)[C@@H](CN(C)C(=O)C1CCC1)O2 ?
esBAF inh: 0

How did COc1cccc(NC(=O)CC2Oc3ccccc3NC2=O)c1 (centres undefined) do in these assays?
Dyrk1A ADPGlo: -2; esBAF inh: 3; Rtt109 HAT inh: 2; CDK5 p35 inh: 1; SMARCA2 act: -1; dFosB activator: -8

Results for COc1ccc(NC(=O)Cn2nnc(C(=O)NCc3ccc(C)cc3)c2N)cc1Cl ?
Dyrk1A ADPGlo: 6; esBAF inh: -2; Rtt109 HAT inh: -5; CDK5 p35 inh: 2; SMARCA2 act: -3; dFosB activator: 7

How did N#Cc1c(NC(=S)NC(=O)c2ccccc2)sc2c1CCC2 do in these assays?
Dyrk1A ADPGlo: -1; esBAF inh: 49*; Rtt109 HAT inh: -4; CDK5 p35 inh: -1; SMARCA2 act: 1; dFosB activator: -9

Results for CN(C(=O)c1ccc(N2CCCCC2)c([N+](=O)[O-])c1)C1(C)CCS(=O)(=O)C1 (centres undefined) ?
Dyrk1A ADPGlo: 0; Rtt109 HAT inh: 53*; CDK5 p35 inh: 1; SMARCA2 act: 0; dFosB activator: -6

How did O=C(Nc1cccc(F)c1)c1ccc2c(c1)OCO2 do in these assays?
Dyrk1A ADPGlo: 2; esBAF inh: 78*; Rtt109 HAT inh: 3; CDK5 p35 inh: -1; SMARCA2 act: 1; dFosB activator: -2

What do the screens show for `Cc1cccc(C2Nc3ccccc3C(=O)N2CCc2ccccc2)n1` (centres undefined)?
Dyrk1A ADPGlo: 4; esBAF inh: inconclusive; Rtt109 HAT inh: -1; CDK5 p35 inh: -14; SMARCA2 act: 0; dFosB activator: -2

What do the screens show for `O=C(C[C@H]1C=C[C@@H](NC(=O)c2cccc(F)c2)[C@H](CO)O1)Nc1nccs1`?
esBAF inh: 2

What do the screens show for `COc1cc(/C=C/c2nnc3c4ccccc4ncn23)cc(OC)c1OC`?
Dyrk1A ADPGlo: 15; Rtt109 HAT inh: 1; CDK5 p35 inh: 2; SMARCA2 act: -2; dFosB activator: 27*

How did CO[C@H]1CN(C)C(=O)c2ccc(NC(=O)C3CC3)cc2OC[C@@H](C)N(Cc2cc(F)ccc2F)C[C@H]1C do in these assays?
esBAF inh: 1

Results for Cc1ccsc1CCNC(=O)C1CCC(=O)N(CCc2cccc(F)c2)C1 (centres undefined) ?
Dyrk1A ADPGlo: 7; esBAF inh: 65*; Rtt109 HAT inh: 0; CDK5 p35 inh: -1; SMARCA2 act: 4; dFosB activator: 3

How did CCOC(=O)N1CCN(S(=O)(=O)c2ccc(F)cc2)CC1 do in these assays?
Dyrk1A ADPGlo: -7; esBAF inh: 3; Rtt109 HAT inh: 7; CDK5 p35 inh: -2; SMARCA2 act: -1; dFosB activator: -3

Results for C[C@@H]1CCCCO[C@@H](CN(C)C(=O)Nc2ccc(F)cc2)[C@H](C)CN([C@H](C)CO)C(=O)c2cc(NC(=O)Nc3ccc(F)cc3)ccc2O1 ?
esBAF inh: 7

What do the screens show for `O=c1c2c3c(sc2nc2n1CCCC2)CCC3`?
Dyrk1A ADPGlo: -2; esBAF inh: 3; Rtt109 HAT inh: 5; CDK5 p35 inh: 1; SMARCA2 act: 1; dFosB activator: 2

Results for O=C(N/N=C1\CCCc2ccccc21)c1ccccc1Cl ?
Dyrk1A ADPGlo: 2; Rtt109 HAT inh: -13; CDK5 p35 inh: -1; SMARCA2 act: 1; dFosB activator: 4

What do the screens show for `COc1cccc(OC)c1C(=O)Nc1nc2cc3c(cc2s1)OCO3`?
Dyrk1A ADPGlo: 2; esBAF inh: -8; Rtt109 HAT inh: -4; CDK5 p35 inh: -2; SMARCA2 act: 3; dFosB activator: 11

How did CCN1CCSc2ccc(C(=O)Nc3ccc(NC(C)=O)cc3)cc21 do in these assays?
Dyrk1A ADPGlo: -1; esBAF inh: 11; Rtt109 HAT inh: -7; CDK5 p35 inh: 1; SMARCA2 act: -3; dFosB activator: -2
